Bioassay records deposited in PubChem BioAssay by National Center for Advancing Translational Sciences (NCATS).
This is a sample that favours compounds with a hit; in the whole collection about 12% have one here.
BAZ2B block: BAZ2B (human) inhibition | Q9UIF8 | AlphaScreen BAZ2B-H3K14Ac peptide displacement | Potency, µM (doses to about 114 µM), for the others: at the top dose activity change, negative = inhibition, usual class: inhibitors | actives 4.4% (n = 360,000); further: on the % scale 0 is the no-effect control and ±100 the full control effect; nearly all actives have a fitted effect of over 60% in size
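BAZ2B (50 nM) with biotin-H3(5-23)K14Ac peptide (50 nM) in PBS pH 7.4, 0.01% Tween-20, preformed 30 min, then compound 30 min at room temperature; top concentration 110uM. AlphaScreen streptavidin donor/nickel chelate acceptor beads (10 ug/mL final), 20 min dark, signal read.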
G9a block: inhibitors of human histone lysine methyltransferase G9a; Q96KQ7; G9a H3K9 monomethylation, AlphaScreen, 2 h; Potency, µM (top dose mostly 102 µM), for inactives: at the highest dose activity, negative = inhibition, actives largely listed as inhibitors; actives 8.8% (n = 350,000); AID 504332; further: on the % scale 0 is the no-effect control and ±100 the full control effect; nearly all actives have a fitted effect of over 75% in size
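Methyltransferase reactions run at room temperature for 2 h (20 nM enzyme, 500 nM biotin-H3K9 peptide, 20 uM SAM) after a 15 min compound preincubation; product detected by AlphaScreen beads and anti-H3K9me1 antibody.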
HP1b binding inh: inhibitors of HP1-beta chromodomain binding to methylated histone tails; P83916; AlphaScreen HP1-beta / biotin-H3K9me3 peptide binding; Potency, µM (doses to about 114 µM), for inactives: top-dose activity change, negative = inhibition, usual class: inhibitors; actives 0.56% (n = 390,000); AID 540317; further: nearly all actives have a fitted effect of over 70% in size
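HP1-beta protein (50 nM final) preincubated 30 min at room temperature with biotinylated H3(1-18)K9me3 peptide (50 nM) in PBS pH 7.4, 0.01% Tween-20, then compound added for 30 min. AlphaScreen streptavidin donor/nickel chelate acceptor beads (10 ug/mL final), 30 min dark, luminescence read.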
Sfp PPTase inh: Sfp phosphopantetheinyl transferase inhibition; actives 3.5% (n = 310,000); Potency, µM, without a hit: largest response in the series, negative = inhibition, usual class: inhibitors; Biochemical Sfp PPTase activity, qHTS; AID 1490;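 further: the enzyme is Sfp with the accession as filed and its product quenches rhodamine fluorescence; 0% = enzyme reaction without inhibitor and -100% = no enzyme wells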
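Fluorescence-quenching assay with 15 nM Sfp, 5 uM rhodamine-CoA and 12.5 uM BHQ-2-labelled ybbR peptide in pH 7.6 Hepes/MgCl2 buffer. Enzyme was pre-incubated with compound for 15 min at room temperature. Rate was taken from the 30-min fluorescence change (525/598 nm).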
JMJD2A Tudor: JMJD2A Tudor domain (human) inhibition; O75164; AlphaScreen JMJD2A-Tudor / H3K4me3 peptide binding; Potency, µM (series often up to 114 µM), inactives show at the top dose activity change, negative = inhibition, usual class: inhibitors; actives 4.4% (n = 390,000); AID 504339; further: on the % scale 0 is the no-effect control and ±100 the full control effect; nearly all actives have a fitted effect of over 50% in size
L3MBTL1 inh: inhibitors of human L3MBTL1; Q9Y468; AlphaScreen L3MBTL1–H3K9me1 peptide binding; Potency, µM (titrated, usually from 57.1 µM), for inactives: top-dose activity, negative = inhibition, actives largely listed as inhibitors; actives 0.66% (n = 230,000); AID 485360; further: on the % scale 0 is the no-effect control and ±100 the full control effect; nearly all actives have a fitted effect of over 60% in size
Target sequence (Q9Y468 whole entry, looked up): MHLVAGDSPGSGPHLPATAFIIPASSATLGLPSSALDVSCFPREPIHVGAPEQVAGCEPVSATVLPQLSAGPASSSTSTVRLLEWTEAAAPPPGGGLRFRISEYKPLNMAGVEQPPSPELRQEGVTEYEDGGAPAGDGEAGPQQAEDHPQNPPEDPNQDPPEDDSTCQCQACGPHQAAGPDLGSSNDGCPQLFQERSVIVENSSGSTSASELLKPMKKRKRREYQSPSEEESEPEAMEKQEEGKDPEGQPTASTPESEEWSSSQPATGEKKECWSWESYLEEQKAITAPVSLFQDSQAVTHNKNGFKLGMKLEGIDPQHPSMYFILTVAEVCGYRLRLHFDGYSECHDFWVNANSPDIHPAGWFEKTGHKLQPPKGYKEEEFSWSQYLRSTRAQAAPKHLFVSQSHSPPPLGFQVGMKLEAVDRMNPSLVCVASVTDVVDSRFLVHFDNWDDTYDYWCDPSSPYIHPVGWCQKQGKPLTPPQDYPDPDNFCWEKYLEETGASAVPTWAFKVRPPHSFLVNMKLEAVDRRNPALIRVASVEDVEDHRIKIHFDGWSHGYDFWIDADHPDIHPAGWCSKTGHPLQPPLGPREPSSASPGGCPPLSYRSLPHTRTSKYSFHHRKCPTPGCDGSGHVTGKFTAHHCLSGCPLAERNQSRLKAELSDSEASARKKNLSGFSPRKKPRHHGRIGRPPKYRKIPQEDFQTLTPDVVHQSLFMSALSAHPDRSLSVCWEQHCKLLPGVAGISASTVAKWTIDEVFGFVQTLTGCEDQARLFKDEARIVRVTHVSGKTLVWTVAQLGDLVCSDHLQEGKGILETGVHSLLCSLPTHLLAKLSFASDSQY
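AlphaScreen proximity signal between nickel-chelate acceptor and streptavidin donor beads (final 10 ug/mL) reports binding of 50 nM L3MBTL1 to 75 nM biotin-H3 K9me1 peptide; complex incubated with compounds 30 min at room temperature; cefsulodin titration as control.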
* = called active by the depositor; ? = inconclusive; . = not tested or not shown; [ ] = dose if it differs, or a comment. The call rests on the fitted dose curve; in most records, active means well fitted curve in the direction sought with a large enough effect; inconclusive means small, poorly fitted or top-dose-only effect, or another doubt; inactive means no such curve, though single readings can be large; an effect the other way counts as inactive or inconclusive. Potency means the concentration at half of the fitted maximal effect.

SMILES | BAZ2B block | G9a block | HP1b binding inh | Sfp PPTase inh | JMJD2A Tudor | L3MBTL1 inh
S=C(Nc1ccc(Cl)cc1)Nc1cccc2cnccc12 | -38.2% | 44.7µM* | -19.3% | ? | -20.6% | -0.3%
CCOC(=O)c1ccc(NC(=O)c2ccc3c(c2)CCN3S(=O)(=O)c2ccc(Cl)cc2)cc1 | -4.4% | 1.8%[59 µM] | 45.6% | . | -14.5% | .
CCc1ccc2nc(SCC(=O)N3CC(=O)Nc4ccccc43)c(C#N)cc2c1 | -5.7% | -6.3%[59 µM] | ? | -8.3% | 50.1µM* | 10.5%
Cc1ccc2nc(SCC(=O)Nc3ccc(F)cc3F)[nH]c2c1 | 2.2% | ? | 38.1% | 13.2% | -18.8% | 1.6%
CCOC(=O)C1=C(C)NC(=S)NC1c1ccco1 (configuration not stated) | -14.4% | 50.1µM* | 12.4% | 70.8µM* | ? | -19.1%
O=C(NCCNCc1ccccc1)c1ccco1 | . | . | -11.0%[57 µM] | . | 25.1µM* | .
Cc1cc(C(F)(F)F)n(-c2nc(C(=O)NN)cs2)n1 | -12.2% | -7.6% | 22.5% | 0.5% | -4.2% | 16.2%
CN(c1ccccc1)S(=O)(=O)c1ccc(C(=O)Nc2nnc(C3=COCCO3)o2)cc1 | 79.4µM* | 35.5µM* | 40.4% | 11.3% | -33.4% | .
COc1ccccc1CN(Cc1ccco1)c1cnc(S(C)(=O)=O)nc1C(=O)Nc1ccccc1Cl | ? | -40.9%[59 µM] | 14.3% | . | ? | .
O=C(Cc1csc(NC(=O)Nc2ccc(Cl)cc2)n1)NCc1ccccn1 | -7.6% | 44.7µM* | 18.9% | . | -20.7% | -6.0%
Cc1ccc(-c2csc(NC(=O)C3CSC4(C)CCC(=O)N34)n2)cc1 (configuration not stated) | 79.4µM* | 0.7%[0.501 µM] | 7.0% | . | -2.1% | 9.8%
COc1ccccc1N1CCN(C(=O)c2cc3ccc4ccc(C)[nH]c4c3n2)CC1 | -25.4%[57.1 µM] | ? | 1.5% | . | ? | .
NC(N)=Nc1nc(-c2ccccc2)c2ccccc2n1 | -14.4% | -23.6% | 34.7% | 50.1µM* | -16.1% | -4.2%
Cc1ccsc1CN(C)c1ncnc2ccc(-c3ccc4c(c3)OCO4)cc12 | . | . | . | . | -31.9% | .
CN(C)CCCn1c(=S)[nH]c2sc3c(c2c1=O)CCCC3 | ? | 7.94µM* | ? | 79.4µM* | 22.4µM* | .
Cc1ccc(NC(=O)C(=O)NCC(c2ccc3c(c2)OCO3)N2CCOCC2)cc1C (configuration not stated) | 3.2% | 13.6%[59 µM] | 29.9%[57 µM] | . | 8.1% | .
Cc1ccc2nc(SCC(=O)Nc3ccc4[nH]c(=O)[nH]c4c3)[nH]c2c1 | -22.4% | 7.94µM* | 3.6% | . | -25.3% | -8.6%
CN(C)S(=O)(=O)c1cccc(NC(=O)CNC2CCCCC2)c1 | ? | 50.1µM* | ? | -10.3% | 22.4µM* | 1.9%
FC(F)(F)c1ccccc1-c1ccc2ncnc(NCc3cccnc3)c2c1 | . | -44.9%[0.501 µM] | . | -7.1% | . | .
Cc1ccc(Nc2c(-c3ccc(C)o3)nc3cccc(C)n23)cc1 | 25.1µM* | 17.8µM* | ? | . | 44.7µM* | .
NCCc1nc2cccnc2n1-c1ccccc1 | -21.1% | 33.5%[59 µM] | 33.2% | . | -10.3% | .
Cc1nnc(N2CCN(C(=O)Nc3cc(F)ccc3F)CC2)c2nn(-c3ccc(Cl)cc3)c(C)c12 | -14.4% | 5.4%[59 µM] | 68.7% | . | -30.0% | .
COc1ccc(NC(=O)CC2Oc3ccc(C)cc3NC2=O)cc1Cl (configuration not stated) | -28.3% | -14.4%[59 µM] | 10.5% | . | -7.3% | .
CC1CCN(C(=O)c2cccc(NC(=O)c3nsc4ccccc34)c2)CC1 | 0.0% | -4.0%[59 µM] | 19.9%[57 µM] | . | ? | .
Cc1cc(C)cc(NC(=O)CN2C(=O)c3ccccc3Sc3ncccc32)c1 | -19.0% | -32.3%[59 µM] | 9.2% | . | -13.9% | .
SMILES | BAZ2B block | G9a block | HP1b binding inh | Sfp PPTase inh | JMJD2A Tudor | L3MBTL1 inh
CCN(CC)c1ccc(NC(=S)NC(=O)c2ccco2)cc1 | 17.8µM* | 28.2µM* | 44.7µM* | 35.5µM* | 28.2µM* | ?
CC1CCCN(S(=O)(=O)c2ccc(C(=O)Nc3nnc(C4CC4)o3)cc2)C1 (configuration not stated) | 35.5µM* | 41.9% | 51.0% | 21.8% | ? | .
COc1ccc(-c2cc(=O)n(-c3ccc([N+](=O)[O-])cc3)[nH]2)cc1 | 39.8µM* | 10µM* | ? | -12.4% | 56.2µM* | -16.2%
Cc1nnc(N2C(=O)C(=O)/C(=C(\O)c3ccc4c(c3)CC(C)O4)C2c2ccccc2)s1 (configuration not stated) | -25.9% | 6.9% | 12.1%[57 µM] | 3.5% | -28.8% | .
Cc1ccc(Cl)cc1N1CCN(S(=O)(=O)c2cn(C)c(C)n2)CC1 | -22.3% | 0.7%[59 µM] | 6.6%[57 µM] | . | 56.2µM* | .
COc1ccc(-c2cnc(C)o2)cc1S(=O)(=O)Nc1ccc(C)c(N(C)C)c1 | 50.1µM* | ? | 23.2% | . | ? | .
Cc1ccc2nc(SCC(=O)Nc3c(F)cccc3F)[nH]c2c1 | -4.0% | -42.4% | 35.8% | 10.9% | -13.8% | -8.0%
CCOC(=O)CSc1nc2sc3c(c2c(=O)[nH]1)CC(C)(CC)OC3 (configuration not stated) | 3.9% | 31.6µM* | 23.0% | 3.7% | -7.4% | .
COc1cc2c(cc1OC)C(COc1ccccc1OC)N(C(=O)CC(C)C)CC2 (configuration not stated) | -13.3% | -2.9%[59 µM] | 13.1% | . | -14.7% | .
COc1ccc(-c2ccc3c(N)c(C(=O)c4ccc(OC)c(OC)c4)sc3n2)cc1 | -26.3% | 2.82µM* | 8.4% | -15.7% | ? | .
c1ccc2c(c1)nnn2Cc1nnc2sc(-c3ccc4c(c3)OCCO4)nn12 | -1.2% | ? | -35.9% | 17.8µM* | -29.4% | 11.4%
c1coc(CNc2ncnc3c2oc2ccccc23)c1 | ? | 56.2µM* | -9.6% | 5.1% | -20.2% | -10.3%
CC(=O)Nc1ccc(NC(=O)C2CCCN2S(=O)(=O)c2ccc3c(c2)CCCC(=O)N3)cc1 (configuration not stated) | ? | ? | 30.5% | . | 2.9% | .
Cc1ccc2onc(CC(=O)N3CCN(c4cccc(C)c4C)CC3)c2c1 | -2.4% | ? | 33.1% | . | -6.6% | .
CC1=NN(c2ccc(C(F)(F)F)cn2)C(=O)C1 | 8.91µM* | -7.5% | 40.1% | -1.8% | 79.4µM* | ?
